About 83,000 compounds went through this panel and 20% of them were active in at least one assay; those are over-represented in the sample as a whole.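 Growth was measured after 48 h exposure to one concentration of compound in 96-well plates. Values under 10 count as active.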 Values without a mark were called inactive. Activity calls are given as the source filed them.
Assays:
Assay in all cases: NCI-60 one-dose screen, 48 h (100 = growth as untreated, 0 = no growth, -100 = all killed)
Settings in all cases: 10 µM unless noted
HCT-15 colon = system: HCT-15 colon
HT29 colon = system: HT29 colon
SNB-75 CNS = system: SNB-75 CNS
SNB-19 CNS = system: SNB-19 CNS
U251 CNS = system: U251 CNS
PC-3 prostate = system: PC-3 prostate
SK-MEL-5 melanoma = system: SK-MEL-5 melanoma
UACC-62 melanoma = system: UACC-62 melanoma
LOX IMVI melanoma = system: LOX IMVI melanoma
SK-MEL-28 melanoma = system: SK-MEL-28 melanoma

Row | SMILES | growth (HCT-15 colon) | growth (HT29 colon) | growth (SNB-75 CNS) | growth (SNB-19 CNS) | growth (U251 CNS) | growth (PC-3 prostate) | growth (SK-MEL-5 melanoma) | growth (UACC-62 melanoma) | growth (LOX IMVI melanoma) | growth (SK-MEL-28 melanoma)
1 | C/C=C(/C)n1cnc2c(Nc3ccccn3)nc(Cl)nc21 | 103% | 98.1% | 87.9% | 107% | 99.8% | 95.3% | 101% | 95.8% | 95.3% | 105%
2 | C[n+]1ccc(CCc2c[nH]c3ccccc23)cc1 | 99.7% | 88.8% | 74.6% | 102% | 95.2% | 84% | 104% | 101% | 94.6% | 100%
3 | CC1(C)NCCC[C@]2(C)[C@H]3CC[C@H]4[C@H]5[C@H](C(=O)/C=C/c6cccnc6)CCC[C@]5(CO)CC[C@@]4(C)[C@]3(C)CC[C@@H]12 | 33.5% | 3.84% (active) | 75.8% | 72.2% | 11% | 59.4% | 87% | 96.7% | 13% | 93.6%
4 | COc1ccc2c(c1)c(-c1nc(-c3c[nH]c4ncccc34)cs1)cn2CCCN1CCOCC1 | 13.7% | -12.9% (active) | 21.4% | 54.4% | 16.3% | 18.2% | 31.6% | 44.1% | 17% | -54.1% (active)
5 | Cc1cn(-c2cc(NC(=O)c3cncc(C#Cc4c(N)ncc5ccc(F)cc45)c3)cc(C(F)(F)F)c2)cn1 | 49.9% | 8.94% (active) | 76.8% | 91.9% | 80.4% | 71.7% | 27.4% | 33.8% | 23% | 42.4%
6 | CCCCNc1nnc2n(Cc3ccccc3)c(=O)c3c4c(sc3n12)CCCC4 | 30.5% | 24.8% | 66.4% | 56.5% | 48.5% | 42.7% | 27.7% | 32.5% | 30.2% | 60.7%
7 | NC(N)=NS(=O)(=O)c1ccc(NC2=C(I)C(=O)c3ncccc3C2=O)cc1 | 103% | 106% | 67.9% | 98.7% | 110% | 92.1% | 97.9% | 94.2% | 95% | 135%
8 | CN1CCN(Cc2ccc(NC(=O)c3cncc(C#Cc4cnc(N)c5ncccc45)c3)cc2C(F)(F)F)CC1 | -30.2% (active) | -50.2% (active) | -76.8% (active) | 44.3% | -37.6% (active) | 13.6% | -91.9% (active) | 6.71% (active) | -83.6% (active) | -86.8% (active)
9 | COc1cc(-c2nc3sccn3c2-c2ccnc(NCCNS(=O)(=O)c3ccc(Cl)cc3)n2)ccc1F | 20.6% | 22.8% | 85.6% | 78.8% | 55.6% | 13.1% | -14.7% (active) | -45.3% (active) | 19.2% | 44.9%
10 | Oc1c(CN2CCOCC2)cc(COCc2ccccc2)c2cccnc12 | 20.5% | 88.2% | 49.5% | 35.7% | 11% | 31.4% | -12.3% (active) | -25.7% (active) | 12.5% | 36.3%
11 | COc1ccc2c(c1)c(-c1nc(-c3c[nH]c4ncccc34)cs1)cn2CCO | 32% | 54.5% | 31.7% | 82.4% | 53.2% | 49% | 58.4% | 58.4% | 42.8% | 78.5%
12 | O=C(Nc1ncccc1OCc1ccccc1)NC1CCCCCC1 | 80.7% | 74.6% | 97.7% | 97.9% | 96.2% | 48.1% | 69.1% | 71.6% | 90.6% | 93.6%
13 | COc1cc(C(=O)c2c(-c3ccccc3)oc3c(OC)cccc23)cc(OC)c1OC | 5.88% (active) | 8.2% (active) | 7.41% (active) | 25% | 14.2% | 17.2% | -42.3% (active) | 30.2% | 12.2% | 59.9%
